From PubChem BioAssay (NCI)
Values joined by “and” are separate entries in the source; they are usually repeats but may differ in a detail not shown here. Equal values may be shown once. Compounds without any hit were thinned out: in the full panel of roughly 83,000, 20% have a hit.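 Cell lines were cultured in 96-well plates, exposed to a single compound concentration, and assessed for percent growth 48 hours later.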 Active and inactive are the calls of the source. How the source made its calls: active means growth percent below 10; inactive means the rest.

Test system: MDA-MB-468 breast
Assay: NCI-60 one-dose screen, 48 h (100 = growth as untreated, 0 = no growth, -100 = all killed)
Details: 10 µM unless noted

Compound	growth
OC(CCN1CCCC1)(c1ccccc1)C1CCCCC1 (stereo not given)	92% (inactive)
COc1ccc(-c2cnc3ccccc3n2)cc1	99.7% (inactive)
CNc1nc(S(=O)c2ccc(C#N)cc2)nc2ccccc12 (stereo not given)	-4.09% (active)
COc1cc(C2C3=C(COC3=O)N(CCO)c3cc4c(cc32)OCO4)cc(OC)c1OC (stereo not given)	0.559% (active)
COC(=O)C1CN(S(=O)(=O)/N=C2\NC(=O)NC2=C(Cl)Cl)C1	72.5% (inactive)
Cc1cc(NCCCN(C)C)c2ccc3c(ccc4c(NCCCN(C)C)cc(C)nc43)c2n1	-88.9% (active)
O=C(Nc1ccccc1Cl)c1cnc2ccc(C3CCNCC3)cn12	63.3% (inactive)
CN1CCN(c2nc(-c3csc(-c4ccncc4)n3)cc3ccccc23)CC1	25.8% (inactive)
Cn1cc(-c2ccc3nc(-c4ccc(CC(=O)ONc5cc(C(C)(C)C)on5)cc4)cnc3c2)cn1	45.8% (inactive)
O=C(Nc1nccs1)c1noc2ccccc12	87.3% (inactive)
CCN1C(=O)/C(=C/C=C/N(C)c2ccccc2)SC1=S	89.1% (inactive)
NC1N=C(SCC(=O)N2CCN(c3cc4c(cc3F)c(=O)c(C(=O)O)cn4C3CC3)CC2)NC(=O)/C1=C/c1ccc(Cl)cc1 (stereo not given)	111% (inactive)
Nc1ncnc2c1ccn2-c1cccc(NC(=O)c2ccc(N3CCOCC3)c(C(F)(F)F)c2)c1	40.3% (inactive)
Cc1c(-c2cnc3ccc(Cl)cc3c2C(=O)O)nnn1-c1ccc(Cl)cc1	110% (inactive)
CCCCNC(=O)Oc1ccc(/C(=C(/CC)Cc2ccccc2)c2ccc(OCCN3CCCCCC3)cc2)cc1	6.65% (active)
CCN1C(=O)N(CC)C2C1NN=c1s/c(=C3\C(=O)N(C4CCCC4)c4ccccc43)c(=O)n12 (stereo not given)	-43.2% (active)
Nc1ccc(N=Nc2ccc(S(=O)(=O)O)cc2)c2ccccc12	97.2% (inactive)
Brc1ccc(-c2nnc3c4[nH]ccc4ncn23)cc1	104% (inactive)
CN(C)C(=N)N=C(N)N	80.6% (inactive) and 128% (inactive)
Cn1c(=O)c2[nH]c(CC(=O)O)nc2n(C)c1=O	107% (inactive)

Compound	growth
Cn1cc(C=O)c2ccccc21	100% (inactive)
NC(=O)C(O)(c1ccccc1)c1ccccc1	95.1% (inactive)
C#CCN(C)CCCOc1ccc(NC(=O)CCCCCCC(=O)NO)cc1Cl	-0.749% (active)
NC(N)=Nc1ccc(Oc2ccc(Nc3ccc(Cl)c(C(F)(F)F)c3)cc2)cc1	22.2% (inactive)
CCCC/C(=C\c1ccc(O)c(O)c1)C(=O)NC(Cc1ccccc1)C(=O)C(=O)NCCc1ccc(OC)cc1 (stereo not given)	93.2% (inactive)
Clc1ccccc1-c1nc2ccccc2[nH]1	88.3% (inactive)
COc1ccc(/C=c2\sc3n(c2=O)C(c2cc(OC)c(OC)c(OC)c2)C=C(c2ccc(OC)c(OC)c2)N=3)cc1OC (stereo not given)	105% (inactive)
CC(C)C(=O)c1ccc(Cl)s1	91.6% (inactive)
N=C(N)c1ccc(-c2ccc(-c3ccc(Cl)cc3Cl)s2)cc1	-57.1% (active)
O=C(Nc1ccc(-n2cc(-c3ccncc3)c(-c3ccc(O)c(Cl)c3)n2)cc1)Nc1cccc(Cl)c1Cl	43.5% (inactive)
Cc1ccc(C2SCC(=O)N2NC(=O)c2[nH]c3ccc(F)cc3c2-c2ccccc2)cc1 (stereo not given)	96% (inactive)
CCCCCCNC(=O)Oc1ccc(/C(=C(/C)Cc2ccc(OC)cc2)c2ccc(OCCN3CCCCC3)cc2)cc1	88.6% (inactive)
Cl.Fc1c[c-]c(-c2ccccn2)c(F)c1.[Pt].c1ccc([PH+](c2ccccc2)c2ccccc2[PH+](c2ccccc2)c2ccccc2)cc1	-85.8% (active)
N/C(=N\C(N)=N\c1nc2ccccc2s1)c1ccnc(Cl)c1	51.9% (inactive)
Cc1ccc(C(=O)CSc2nnc(-c3ccc(-c4ccc(Cl)cc4)nc3C)o2)cc1	94.9% (inactive)
COc1ccc2c(c1)c(-c1nn3c(=O)cc(-c4ccccc4)nc3s1)cn2C	20.1% (inactive)
COc1ccc(C2=NN(C(C)=O)C(c3c(C)nn(-c4ccccc4)c3N3CCOCC3)C2)cc1 (stereo not given)	92.6% (inactive)
COc1cc2cc(Oc3cccc(NC(=O)Nc4cc(C(F)(F)F)cc(C(F)(F)F)c4)c3)c(C)nc2cc1OC	-8.12% (active)
O=[N+]([O-])c1ccc(N/N=C(/C(=N/Nc2ccc([N+](=O)[O-])cc2)c2ccccc2)c2ccccc2)cc1	80.6% (inactive)
O=C(N/N=C/c1ccc(O)cc1O)c1ccc(Nc2ccnc(C(F)(F)F)c2)cc1	29.5% (inactive)
